# From paper PMC5540273 (PLoS ONE, 2017)
# Tested on: SLK
# Details: concentration: 1 μM, replicates: in singlicate; n = 1
# 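Further: KINOMEscan kinase panel screen.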
row,SMILES,%Inh
1,[2H]C([2H])(c1cccc(C(F)(F)F)c1C)n1ccn2c(=O)nc(N3CCOCC3)cc12 [GSK2336394],22%
2,N#Cc1c(N2CCOCC2)sc(-c2ccn[nH]2)c1-c1ccc(Cl)cc1,17%
3,CN(C1=C(c2ccccc2)C(=O)NC1=O)c1ccccc1 [SB-334860],10%
4,Cc1cn2c(=O)cc(N3CCOCC3)nc2n1Cc1cccc(Cl)c1Cl [GSK2334006],32%
5,Fc1ccc(-c2ncn(CCCN3CCOCC3)c2-c2cccnc2)cc1 [SB-211743],25%
6,O=c1cc(N2CCOCC2)nc2n(Cc3cccc(F)c3)ccn12 [GSK2297430],18%
7,O=C(Nc1cccc(-c2nn3ncccc3c2-c2ccnc(Nc3cccc(C(F)(F)F)c3)n2)c1)c1c(F)cccc1F [GSK299495],81%
8,Cc1c2ccc(N(C)c3ccnc(Nc4cccc(S(N)(=O)=O)c4)n3)cc2nn1Cc1ccccc1.Cl.Cl [GW787226],66%
9,O=C(Nc1n[nH]c2cc(-c3cccc(F)c3)ccc12)C1CC1 [SB-735464],11%
10,CCCCCc1nc2c(N)ncnc2n1CCCCC [SKF-97255],8%
11,Cc1ccc(C(=O)NCC(N)=O)cc1-n1c(C)cc(OCc2ccc(F)cc2F)c(Br)c1=O,24%
12,NCC(NC(=O)c1cc(-c2cn[nH]c2)c(-c2ccnc3[nH]ccc23)s1)c1ccccc1.O=C(O)C(F)(F)F.O=C(O)C(F)(F)F (stereo not drawn) [GSK1325775],0%
13,COc1ccc(Nc2nccc(N3CCC(NC(=O)Nc4cccc(C(C)=O)c4)C3)n2)cc1 (stereo not drawn) [GSK1379731],0%
14,COCCNC(=O)c1ccc(-c2cc(C(=O)NC3CC3)cc(F)c2C)cc1 [GW868318],0%
15,COC(=O)Nc1nc2cc(Oc3ccc(NC(=O)Nc4cc(F)ccc4F)cc3)ccc2[nH]1.Cl [GW701424],9%
16,O=C(c1ccc(-c2cc(-c3c[nH]nc3-c3ccccn3)ccn2)cc1)N1CCOCC1 [GW812171],0%
17,NS(=O)(=O)c1cccc(-c2ccc3nccc(-c4cccc(S(N)(=O)=O)c4)c3c2)c1 [GW867253],0%
18,CN1c2ccc(CNc3ccc(F)cc3)cc2-c2c(cnn2C)S1(=O)=O,0%

row,SMILES,%Inh
1,O=c1cc(N2CCOCC2)nc2n(Cc3cccc(C(F)(F)F)c3)ccn12 [GSK2297543],18%
2,Nc1nccc(-c2c(-c3ccc(F)cc3)ncn2C2CCN(CC(F)(F)F)CC2)n1 [SB-236560],0%
3,O=c1cc(N2CCOCC2)nc2n(Cc3cccc(Cl)c3Cl)c(C3CC3)nn12 [GSK2358994],46%
4,Fc1ccc(-c2ncn(CCCN3CCOCC3)c2-c2ccccn2)cc1 [SB-211742],23%
5,CC(C)Oc1ccc2c(-c3ccnc(Nc4ccc(N5CCN(C)CC5)cc4)n3)cnn2n1 [GW696155],10%
6,COc1ccc(COc2cc(-n3cnc4ccccc43)sc2C(N)=O)cc1 [GSK1024304],9%
7,C[C@@H](Oc1cc(-n2cnc3ccc(NC(=O)NC(C)(C)C)cc32)sc1C(N)=O)c1ccccc1Cl [GSK346294],59%
8,Cl.Nc1ncnc2occ(-c3ccc(NC(=O)Nc4cc(C(F)(F)F)ccc4F)cc3)c12 [SB-707548],98%
9,COc1cc2c(cc1OCCN1CCN(C)CC1)ncc1c3ccc(C#N)cc3[nH]c21,34%
10,O=C(NCCNc1ccnc(Nc2ccc(F)cc2)n1)Nc1ccccc1F [GSK1379880],11%
11,O=C(NCCNc1ccnc(Nc2ccc(F)cc2)n1)c1cc2ccccc2s1 [GSK1379874],17%
12,COc1cc2ncn(-c3cc(OCc4sccc4Cl)c(C(N)=O)s3)c2cc1OC [GSK448459],99%
13,Cc1cccc(-c2nc(-c3ccc(S(C)(=O)=O)cc3)sc2-c2ccncc2)c1,26%
14,CCc1nc(-c2cccc(C)c2)c(-c2ccnc(NCc3ccccc3)c2)s1,7%
15,c1ccc(-c2cc(-c3c[nH]nc3-c3ccccn3)ccn2)cc1 [GW576604],0%
16,COc1cc(Nc2nccc(N3CCC(NC(=O)c4cccc(NC(C)=O)c4)C3)n2)cc(OC)c1OC (stereo not drawn) [GSK1379754],32%
17,Cn1ccc2ncnc(Oc3ccc(NC(=O)Nc4ccncc4)c(Cl)c3)c21,0%
18,Cl.Oc1cccc(Nc2ccnc3cc(-c4ccncc4)ccc23)c1 [GW494601],11%
